# Laboratory results published in PubChem BioAssay (NCATS).
# Inconclusive results are not listed. Values without a mark were called inactive. The source made the active and inactive calls. The call rests on the fitted dose curve; in most records, active means well fitted cell-killing curve with a large enough effect; inconclusive means small, poorly fitted or top-dose-only effect, or effect the other way; inactive means no such curve, though single readings can be large or run the other way.
# Experiment: Quantitative High-Throughput drug screen in 47 multiple myeloma cell lines against the NCATS MIPE library collection: AMO1_DSMZ cell viability assay (AID 1918927; further: nearly all actives have a fitted effect of over 30% in size)
# Settings: AMO1 myeloma cells viability, CellTiter-Glo ATP luminescence, 48 h; series mostly up to 45.8 µM; viability, % of DMSO: at the top concentration
# Method in brief: (§1)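 Primary qHTS used for cherry-picking: cells at 500/well, library compounds for 48 h (37C, 5% CO2), luminescent ATP assay.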
# Potency means the concentration at half of the fitted maximal effect.
Compound,"viability, % of DMSO",Potency
CC(C)(Sc1ccc(CCN(CCCCC2CCCCC2)C(=O)NC2CCCCC2)cc1)C(=O)O,122%,–
CCOC(=O)N1CCC(=C2c3ccc(Cl)cc3CCc3cccnc32)CC1,116%,–
Cc1cnc(Nc2ccc(OCCN3CCCC3)cc2)nc1Nc1cccc(S(=O)(=O)NC(C)(C)C)c1,–,0.418 µM (active)
Cc1cc(-c2ccc(CC(=O)Nc3ccc(-c4cccnc4)cc3)cc2)ccn1,–,18.7 µM (active)
Cc1ccc(NC(=O)c2cccc(C(C)(C)C#N)c2)cc1Nc1ccc2ncn(C)c(=O)c2c1,–,5.9 µM (active)
CCOC(=O)N[C@@H]1CC[C@@H]2[C@@H](C1)C[C@H]1C(=O)O[C@H](C)[C@H]1[C@@H]2C=Cc1ccc(-c2cccc(F)c2)cn1,–,18.7 µM (active)
O=c1ncn2nc(Sc3ccc(F)cc3F)ccc2c1-c1c(Cl)cccc1Cl,–,18.7 µM (active)
CCc1ccc(CCOc2ccc(CC3SC(=O)NC3=O)cc2)nc1 (configuration not stated),99.5%,–
COc1ccc(-c2c(-c3ccc(O)cc3O)n[nH]c2C)cc1,–,42.9 µM (active)

# Experiment: Quantitative High-Throughput drug screen in 47 multiple myeloma cell lines against the NCATS MIPE library collection: ARP1_JJKsccF8 cell viability assay (AID 1918928; further: nearly all actives have a fitted effect of over 40% in size)
# Settings: ARP1 myeloma cells viability, CellTiter-Glo ATP, 48 h; series mostly up to 45.8 µM; viability: at the top concentration
# Method in brief: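 Viability screen: myeloma cells (500/well) incubated 48 h at 37 °C, humidified 5% CO2, with pinned library compounds; CellTiter-Glo added, luminescence read; DMSO wells set 100%, medium-only wells 0%.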
Compound,Potency,viability
CCOc1ccn(-c2ccc(F)cc2)c(=O)c1C(=O)Nc1ccc(Oc2ccnc(N)c2Cl)c(F)c1,14.8 µM (active),–
Cc1ccnc(NS(=O)(=O)c2ccc(NC(=O)Nc3ccc(S(=O)(=O)Nc4nccc(C)n4)cc3)cc2)n1,–,86.8%
NS(=O)(=O)c1cc2c(cc1Cl)NC=NS2(=O)=O,–,117%
CC(C)NCC(O)COc1ccc(COCCOC(C)C)cc1 (configuration not stated),–,102%
O=C(c1cc(Cc2n[nH]c(=O)c3ccccc23)ccc1F)N1CCN(C(=O)C2CC2)CC1,–,86.7%

# Experiment: Quantitative High-Throughput drug screen in 47 multiple myeloma cell lines against the NCATS MIPE library collection: ARD_JJKsccE7 cell viability assay (AID 1918929)
# Settings: ARD myeloma cell line viability, CellTiter-Glo, 48 h; series mostly up to 45.8 µM; viability: at the top concentration
# Method in brief: as §1
Compound,Potency,viability
CCOc1ccn(-c2ccc(F)cc2)c(=O)c1C(=O)Nc1ccc(Oc2ccnc(N)c2Cl)c(F)c1,18.7 µM (active),–
O=c1[nH]c(-c2ccc(C(F)(F)F)cc2)nc2c1CSCC2,–,126%
Cc1ccnc(NS(=O)(=O)c2ccc(NC(=O)Nc3ccc(S(=O)(=O)Nc4nccc(C)n4)cc3)cc2)n1,23.5 µM (active),–
O=C(O)[C@@H](c1ccc(OCc2ccc3ccccc3n2)cc1)C1CCCC1,–,123%
CC[C@@H](C)[C@H](NC(=O)[C@H](CC1CCCCC1)NC(=O)c1ccno1)C(=O)N1CCC2(CCc3ccccc32)CC1,–,93.6%
O=C(O)COCCN1CCN(C(c2ccccc2)c2ccc(Cl)cc2)CC1 (configuration not stated),–,155%
NS(=O)(=O)c1cc2c(cc1Cl)NC=NS2(=O)=O,–,126%
COc1ccc(-c2oc3cc(OC)ccc3c2C(=O)c2ccc(C#N)cc2)cc1,10.5 µM (active),–
CC(C)(Sc1ccc(CCN(CCCCC2CCCCC2)C(=O)NC2CCCCC2)cc1)C(=O)O,–,111%
CCOC(=O)N1CCC(=C2c3ccc(Cl)cc3CCc3cccnc32)CC1,0.0017 µM (active),–
CC1(C)Cc2c(-c3ccccc3)c(-c3ccc(Cl)cc3)c(CC(=O)O)n2C1,–,111%
Cc1cc(-c2ccc(CC(=O)Nc3ccc(-c4cccnc4)cc3)cc2)ccn1,16.6 µM (active),–
Cc1ccc(NC(=O)c2cccc(C(C)(C)C#N)c2)cc1Nc1ccc2ncn(C)c(=O)c2c1,0.332 µM (active),–
CCOC(=O)N[C@@H]1CC[C@@H]2[C@@H](C1)C[C@H]1C(=O)O[C@H](C)[C@H]1[C@@H]2C=Cc1ccc(-c2cccc(F)c2)cn1,18.7 µM (active),–
CCc1ccc(CCOc2ccc(CC3SC(=O)NC3=O)cc2)nc1 (configuration not stated),–,126%

# Experiment: Quantitative High-Throughput drug screen in 47 multiple myeloma cell lines against the NCATS MIPE library collection: Karpas620_DSMZ cell viability assay (AID 1918959); further: nearly all actives have a fitted effect of over 30% in size
# Settings: Karpas620 myeloma viability, CellTiter-Glo ATP luminescence, 48 h; series mostly up to 45.8 µM; viability (% of DMSO): at the top concentration
# Method in brief: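 Myeloma cells (500 per well) were exposed to MIPE 4.0 compounds by pin transfer and incubated 48 hours at 37C, 5% CO2. Viability was read as ATP by CellTiter-Glo luminescence, normalised to DMSO (100%) and media-only (0%) wells.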
Compound,Potency,viability (% of DMSO)
O=C1CCCC2=C1C(c1[nH]ncc1Cl)N=C(Nc1nc3ccccc3o1)N2 (configuration not stated),4.18 µM (active),–
O=c1[nH]c(-c2ccc(C(F)(F)F)cc2)nc2c1CSCC2,–,108%
Cc1ccnc(NS(=O)(=O)c2ccc(NC(=O)Nc3ccc(S(=O)(=O)Nc4nccc(C)n4)cc3)cc2)n1,16.6 µM (active),–
NCCc1ccc(O)c(O)c1,20.9 µM (active),–
O=C(O)[C@@H](c1ccc(OCc2ccc3ccccc3n2)cc1)C1CCCC1,–,99.7%
CC[C@@H](C)[C@H](NC(=O)[C@H](CC1CCCCC1)NC(=O)c1ccno1)C(=O)N1CCC2(CCc3ccccc32)CC1,–,88.2%
NCCCC(N)(C(=O)O)C(F)F (configuration not stated),–,103%
O=C(O)COCCN1CCN(C(c2ccccc2)c2ccc(Cl)cc2)CC1 (configuration not stated),–,122%
Nc1nc2c(ncn2COCCO)c(=O)[nH]1,–,123%
NS(=O)(=O)c1cc2c(cc1Cl)NC=NS2(=O)=O,–,115%
COc1ccc(-c2oc3cc(OC)ccc3c2C(=O)c2ccc(C#N)cc2)cc1,1.66 µM (active),–
CC(=O)NC(C)c1ccc(Oc2ccc(OC(C)C)cc2)cc1 (configuration not stated),0.296 µM (active),–
COc1cc(F)c(F)c(Nc2ccc(I)cc2F)c1NS(=O)(=O)C1(C[C@H](O)CO)CC1,20.9 µM (active),–
CC(C)NCC(O)COc1ccc(COCCOC(C)C)cc1 (configuration not stated),–,106%
CC(C)(Sc1ccc(CCN(CCCCC2CCCCC2)C(=O)NC2CCCCC2)cc1)C(=O)O,–,125%
O=C(c1cc(Cc2n[nH]c(=O)c3ccccc23)ccc1F)N1CCN(C(=O)C2CC2)CC1,–,73%
Cc1cnc(Nc2ccc(OCCN3CCCC3)cc2)nc1Nc1cccc(S(=O)(=O)NC(C)(C)C)c1,1.48 µM (active),–
COc1cc(Oc2ccnc3cc(OC)c(OC)cc23)ccc1NC(=O)NC(C)c1nccs1 (configuration not stated),7.43 µM (active),–
Nc1ncnc2nc(-c3ccc(N4CCOCC4)nc3)cc(-c3cccc(Br)c3)c12,–,113%
CC1(C)Cc2c(-c3ccccc3)c(-c3ccc(Cl)cc3)c(CC(=O)O)n2C1,6.62 µM (active),–
Cc1ccc(NC(=O)c2cccc(C(C)(C)C#N)c2)cc1Nc1ccc2ncn(C)c(=O)c2c1,1.18 µM (active),–
O=C1[C@H](Cc2ccc(O)cc2)N2C(=O)CCN(C(=O)NCc3ccccc3)[C@H]2CN1Cc1cccc2ccccc12,–,101%
COc1ccc(-c2c(-c3ccc(O)cc3O)n[nH]c2C)cc1,42.9 µM (active),–
